In the supplement of paper PMC10849652:
The full data set covers some 8,800 targets. This sample favours those with a hit. About 0.5% of all pairs of compound and target were hits.

Columns and labels:
Assay in all cases: log2 fold change, soluble protein after heating vs DMSO (PISA); higher = thermal stabilisation; K562 lysate, 10 uM; active = over 0.2 and 3.5 SD of the protein, either way, in both replicates (recomputed)
[1] = compound: C=CC(=O)N1CCC[C@@H](n2nc(-c3ccc(Oc4ccccc4)cc3)c3c(N)ncnc32)C1 [ibrutinib]
Procedure, shortened: (§1)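 To prepare the extract, K562 pellets were dounce-homogenised in PBS pH 7.4 with 1 mM MgCl2, giving crude material at 1 mg/mL protein. This was treated with 10 μM compound for 30 min, then heated in aliquots for 3 min over 48°C-58°C before pooling and addition of NP-40 to 0.5% at 4°C. Centrifugation at 21,000xg for 90 min left soluble protein in the supernatant, which TMTpro 16plex LC-MS/MS quantified with equalised channel sums. Results are log-two fold changes in thermal stability compared with solvent controls, from duplicates.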

[2] = compound: CC(=O)c1cnc2ccc(-c3cc(Cl)c(O)c(Cl)c3)nc2c1N[C@H]1CC[C@H](CN(C)C)CC1
Procedure, shortened: as §1

[3] = compound: CC(C)(C)Cn1c(N)nc2ccc(-c3[nH]c(C(C)(C)C)nc3-c3ccc(F)cc3)nc21 [ralimetinib]
Procedure, shortened: as §1

[4] = compound: CC(C)(O)CC(=O)NCCn1ccc2ncnc(Nc3ccc(Oc4cccc(C(F)(F)F)c4)c(Cl)c3)c21
Procedure, shortened: as §1

[5] = compound: CC(C)C1=C2N=C(C=C(N2N=C1)NCC3=CC=CC=C3)NCCCCCCN
Procedure, shortened: as §1

[6] = compound: CC1=C(C(CC(=O)N1)C2=CC=C(C=C2)C(F)(F)F)C(=O)NC3=C(C=C4C(=C3)C=NN4)F
Procedure, shortened: as §1

[7] = compound: CC1=C(C2=C(C=C1)C(=O)C3=CC=CC=C3N2CCCN)C
Procedure, shortened: as §1

[8] = compound: CC1=C(C=C(C=C1)NC(=O)C2=CC(=CC=C2)C(C)(C)C#N)NC3=CC4=C(C=C3)N=CN(C4=O)C
Procedure, shortened: as §1

[9] = compound: CC1=C(C=C(C=C1)NC(=O)C2=CC(=CC=C2)N(C)C)NC(=O)C3=CC=C(C=C3)O
Procedure, shortened: as §1

[10] = compound: CC1=CC=C(C=C1)SC2=C3C=C(SC3=CN=C2)C(=O)N
Procedure, shortened: as §1

[11] = compound: CCCS(=O)(=O)Nc1ccc(F)c(C(=O)c2c[nH]c3ncc(-c4ccc(Cl)cc4)cc23)c1F [vemurafenib]
Procedure, shortened: as §1

[12] = compound: CCCS(=O)(=O)Nc1ccc(F)c(C(=O)c2c[nH]c3ncc(Cl)cc23)c1F
Procedure, shortened: as §1

[13] = compound: CCN(CCCOc1ccc2c(Nc3cc(CC(=O)Nc4cccc(F)c4)[nH]n3)ncnc2c1)CCOP(=O)(O)O [barasertib]
Procedure, shortened: as §1

[14] = compound: CC[C@@H]1C(=O)N(C)c2cnc(Nc3ccc(C(=O)NC4CCN(C)CC4)cc3OC)nc2N1C1CCCC1
Procedure, shortened: as §1

[15] = compound: CC[C@@H]1C(=O)N(C)c2cnc(Nc3ccc(C(=O)N[C@H]4CC[C@H](N5CCN(CC6CC6)CC5)CC4)cc3OC)nc2N1C(C)C [volasertib]
Procedure, shortened: as §1

[16] = compound: CCn1c(C(=O)N(C2CC2)C2CC2)cc2c3c(ncn3C)c(Nc3cc(C)n(C)n3)nc21
Procedure, shortened: as §1

[17] = compound: CCn1cc(-c2ccnc3[nH]c(-c4cccc(CN(C)C)c4)cc23)c(-c2ccc(NC(=O)N(C)C)cc2)n1
Procedure, shortened: as §1

[18] = compound: CN1CCC(CNc2ccc3ncc(-c4cccc(OC(F)(F)F)c4)n3n2)CC1
Procedure, shortened: as §1

[19] = compound: CN1CCN(CCOc2cc(OC3CCOCC3)c3c(Nc4c(Cl)ccc5c4OCO5)ncnc3c2)CC1 [saracatinib]
Procedure, shortened: as §1

[20] = compound: CN1CCN(c2nc(C3=C(c4c[nH]c5ccccc45)C(=O)NC3=O)c3ccccc3n2)CC1 [sotrastaurin]
Procedure, shortened: as §1

Measured: log2 fold change

WDHD1 (UniProt O75717)
inactive: [1] 0.024 | [2] -0.002 | [3] 0.005 | [4] -0.01 | [5] -0.027 | [6] 0.007 | [7] -0.002 | [8] -0.002 | [9] 0.016 | [10] -0.005 | [11] -0.03 | [12] 0.022 | [13] -0.02 | [14] -0.011 | [15] -0.026 | [16] -0.001 | [17] 0.078 | [18] -0.066 | [19] 0.024 | [20] 0.003

WDCP (UniProt Q9H6R7)
inactive: [1] 0.021 | [2] 0.021 | [3] -0.006 | [4] -0.045 | [5] -0.027 | [6] -0.023 | [7] -0.041 | [8] 0 | [9] 0.01 | [10] 0.049 | [11] -0.004 | [12] 0.033 | [13] 0.032 | [14] 0.031 | [15] -0.019 | [16] -0.04 | [17] 0.003 | [18] 0.01 | [19] -0.011 | [20] 0.039

WRN (UniProt Q14191)
inactive: [1] 0.02 | [2] -0.008 | [3] 0.021 | [4] -0.055 | [5] -0.016 | [6] 0.023 | [7] 0.019 | [8] -0.016 | [9] 0.016 | [10] -0.048 | [11] -0.032 | [12] -0.065 | [13] 0.026 | [14] -0.032 | [15] 0.007 | [16] 0.053 | [17] -0.052 | [18] 0.022 | [19] 0.008 | [20] 0.031

USP3 (UniProt Q9Y6I4)
Chain of UniProt Q9Y6I4 (Q9Y6I4 whole entry, looked up): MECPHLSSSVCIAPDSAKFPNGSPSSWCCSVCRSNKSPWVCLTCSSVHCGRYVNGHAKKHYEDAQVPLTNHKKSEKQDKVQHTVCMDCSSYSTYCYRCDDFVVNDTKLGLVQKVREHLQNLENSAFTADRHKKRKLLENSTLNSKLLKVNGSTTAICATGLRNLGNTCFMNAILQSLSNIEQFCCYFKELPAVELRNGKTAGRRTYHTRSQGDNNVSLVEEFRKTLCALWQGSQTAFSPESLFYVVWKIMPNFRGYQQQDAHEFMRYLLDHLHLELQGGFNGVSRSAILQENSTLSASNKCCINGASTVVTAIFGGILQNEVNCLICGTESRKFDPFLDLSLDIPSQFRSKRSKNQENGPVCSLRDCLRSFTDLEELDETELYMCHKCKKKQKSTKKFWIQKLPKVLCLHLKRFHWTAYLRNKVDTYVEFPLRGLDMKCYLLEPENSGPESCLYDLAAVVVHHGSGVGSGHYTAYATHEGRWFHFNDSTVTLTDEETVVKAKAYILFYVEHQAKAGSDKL
inactive: [1] 0.01 | [2] 0.048 | [3] 0.042 | [4] -0.027 | [5] 0.014 | [6] 0.024 | [7] 0.011 | [8] -0.014 | [9] 0.016 | [10] -0.025 | [11] 0.041 | [12] -0.007 | [13] 0.008 | [14] 0.023 | [15] -0.012 | [16] -0.011 | [17] 0.064 | [18] -0.041 | [19] 0.011 | [20] 0.011

VPS18 (UniProt Q9P253)
inactive: [1] -0.007 | [2] -0.026 | [3] 0.038 | [4] -0.065 | [5] -0.022 | [6] 0.004 | [7] -0.046 | [8] -0.004 | [9] -0.041 | [10] 0.009 | [11] 0.037 | [12] 0.014 | [13] 0 | [14] 0 | [15] -0.083 | [16] 0.046 | [17] -0.048 | [18] -0.04 | [19] -0.012 | [20] 0.02

ZFPM1 (UniProt Q8IX07)
inactive: [1] 0.004 | [2] -0.034 | [3] 0.013 | [4] -0.067 | [5] 0.02 | [6] 0.01 | [7] 0.003 | [8] 0.033 | [9] 0 | [10] -0.026 | [11] 0.088 | [12] 0.007 | [13] 0.031 | [14] -0.017 | [15] 0.02 | [16] -0.042 | [17] -0.001 | [18] -0.021 | [19] 0.014 | [20] -0.009

WDR6 (UniProt Q9NNW5)
Chain of UniProt Q9NNW5 (Q9NNW5 whole entry, looked up): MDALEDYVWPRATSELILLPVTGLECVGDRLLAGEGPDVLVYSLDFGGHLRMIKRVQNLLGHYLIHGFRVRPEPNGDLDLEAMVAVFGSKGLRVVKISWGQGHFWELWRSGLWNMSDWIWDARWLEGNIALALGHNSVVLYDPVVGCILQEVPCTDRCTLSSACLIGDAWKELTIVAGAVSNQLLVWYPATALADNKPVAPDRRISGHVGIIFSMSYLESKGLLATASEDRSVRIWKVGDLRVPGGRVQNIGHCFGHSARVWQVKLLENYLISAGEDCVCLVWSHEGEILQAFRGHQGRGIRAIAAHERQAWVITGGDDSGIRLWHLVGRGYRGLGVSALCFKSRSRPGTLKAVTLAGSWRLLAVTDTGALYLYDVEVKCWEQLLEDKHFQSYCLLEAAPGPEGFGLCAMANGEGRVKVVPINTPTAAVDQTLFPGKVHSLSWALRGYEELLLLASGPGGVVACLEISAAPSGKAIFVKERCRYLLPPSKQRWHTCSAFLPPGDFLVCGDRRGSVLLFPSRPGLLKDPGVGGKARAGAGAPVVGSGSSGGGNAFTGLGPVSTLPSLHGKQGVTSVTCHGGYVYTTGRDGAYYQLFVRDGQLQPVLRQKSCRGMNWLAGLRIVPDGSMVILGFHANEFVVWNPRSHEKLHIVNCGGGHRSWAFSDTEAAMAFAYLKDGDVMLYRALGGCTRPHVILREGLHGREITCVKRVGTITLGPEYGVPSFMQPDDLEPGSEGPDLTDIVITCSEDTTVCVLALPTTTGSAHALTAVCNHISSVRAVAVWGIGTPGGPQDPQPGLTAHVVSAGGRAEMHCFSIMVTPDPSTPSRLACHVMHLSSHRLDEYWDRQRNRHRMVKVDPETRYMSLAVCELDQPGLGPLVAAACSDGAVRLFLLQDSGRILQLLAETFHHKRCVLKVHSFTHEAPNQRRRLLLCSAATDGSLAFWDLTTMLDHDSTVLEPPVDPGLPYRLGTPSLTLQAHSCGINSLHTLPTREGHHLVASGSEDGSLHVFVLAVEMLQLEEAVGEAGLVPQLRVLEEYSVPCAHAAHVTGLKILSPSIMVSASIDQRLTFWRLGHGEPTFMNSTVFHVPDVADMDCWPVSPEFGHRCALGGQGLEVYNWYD
inactive: [1] 0.008 | [2] 0.008 | [3] 0.018 | [4] -0.017 | [5] -0.032 | [6] -0.012 | [7] -0.019 | [8] 0.011 | [9] 0.022 | [10] 0.017 | [11] 0.008 | [12] -0.007 | [13] 0.013 | [14] -0.006 | [15] -0.029 | [16] -0.009 | [17] -0.053 | [18] 0.033 | [19] 0.01 | [20] 0.116

ZNF598 isoform 3 (UniProt Q86UK7)
Chain of UniProt Q86UK7 (Q86UK7 whole entry, looked up): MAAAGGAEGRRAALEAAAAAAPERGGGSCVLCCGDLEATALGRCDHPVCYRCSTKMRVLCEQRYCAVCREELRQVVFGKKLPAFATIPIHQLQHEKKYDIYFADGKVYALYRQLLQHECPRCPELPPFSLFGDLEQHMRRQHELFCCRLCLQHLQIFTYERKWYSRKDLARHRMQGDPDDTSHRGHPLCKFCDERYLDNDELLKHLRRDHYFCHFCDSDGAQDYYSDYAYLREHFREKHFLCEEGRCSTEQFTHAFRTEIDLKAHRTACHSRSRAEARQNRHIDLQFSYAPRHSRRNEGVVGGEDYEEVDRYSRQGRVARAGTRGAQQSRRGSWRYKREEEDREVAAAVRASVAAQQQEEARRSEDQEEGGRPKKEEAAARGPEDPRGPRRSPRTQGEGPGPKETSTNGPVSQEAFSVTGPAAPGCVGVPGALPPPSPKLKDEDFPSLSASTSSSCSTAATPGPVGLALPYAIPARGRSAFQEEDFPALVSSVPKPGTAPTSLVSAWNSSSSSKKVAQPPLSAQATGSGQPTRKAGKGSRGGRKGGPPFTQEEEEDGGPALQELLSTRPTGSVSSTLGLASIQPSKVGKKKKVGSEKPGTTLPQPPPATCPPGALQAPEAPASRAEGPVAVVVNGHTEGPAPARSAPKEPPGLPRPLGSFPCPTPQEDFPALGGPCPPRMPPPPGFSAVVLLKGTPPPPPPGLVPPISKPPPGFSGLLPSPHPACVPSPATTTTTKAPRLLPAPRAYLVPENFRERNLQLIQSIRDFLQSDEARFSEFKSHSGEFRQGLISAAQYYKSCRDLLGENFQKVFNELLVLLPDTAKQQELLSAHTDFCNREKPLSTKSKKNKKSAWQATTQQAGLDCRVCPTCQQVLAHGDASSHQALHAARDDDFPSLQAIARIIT
inactive: [1] 0.032 | [2] -0.007 | [3] -0.001 | [4] -0.017 | [5] 0.013 | [6] 0.019 | [7] 0.005 | [8] -0.001 | [9] -0.004 | [10] 0 | [11] 0.022 | [12] 0.036 | [13] 0.019 | [14] 0.067 | [15] -0.032 | [16] 0.017 | [17] -0.011 | [18] 0.001 | [19] -0.008 | [20] 0.014

WDR91 (UniProt A4D1P6)
Chain of UniProt A4D1P6 (A4D1P6 whole entry, looked up): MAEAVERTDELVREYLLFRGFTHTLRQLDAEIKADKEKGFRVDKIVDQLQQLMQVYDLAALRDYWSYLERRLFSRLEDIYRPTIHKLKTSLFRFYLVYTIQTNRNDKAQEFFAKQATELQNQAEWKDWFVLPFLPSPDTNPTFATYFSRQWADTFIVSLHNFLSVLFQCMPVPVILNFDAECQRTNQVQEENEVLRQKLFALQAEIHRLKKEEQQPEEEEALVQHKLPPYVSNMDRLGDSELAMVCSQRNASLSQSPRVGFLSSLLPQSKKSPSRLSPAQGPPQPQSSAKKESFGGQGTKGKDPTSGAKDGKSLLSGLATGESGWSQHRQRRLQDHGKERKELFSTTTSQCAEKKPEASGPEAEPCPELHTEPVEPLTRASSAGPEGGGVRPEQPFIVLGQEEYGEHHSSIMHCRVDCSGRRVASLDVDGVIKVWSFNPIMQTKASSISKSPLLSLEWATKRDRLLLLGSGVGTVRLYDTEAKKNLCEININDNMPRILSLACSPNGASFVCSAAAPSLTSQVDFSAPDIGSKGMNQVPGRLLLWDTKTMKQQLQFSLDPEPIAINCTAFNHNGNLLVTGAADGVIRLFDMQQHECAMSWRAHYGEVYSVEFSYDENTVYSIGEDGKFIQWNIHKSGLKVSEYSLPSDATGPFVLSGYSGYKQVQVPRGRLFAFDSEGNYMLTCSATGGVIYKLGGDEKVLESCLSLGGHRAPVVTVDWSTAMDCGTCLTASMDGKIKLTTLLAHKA
inactive: [1] 0.05 | [2] 0.011 | [3] 0.026 | [4] -0.002 | [5] -0.026 | [6] -0.013 | [7] -0.009 | [8] -0.046 | [9] 0.043 | [10] 0.002 | [11] -0.096 | [12] 0.028 | [13] 0.046 | [14] -0.043 | [15] -0.023 | [16] 0.055 | [17] -0.01 | [18] 0.041 | [19] 0.067 | [20] 0.019

UQCRC2 (UniProt P22695)
inactive: [1] -0.022 | [2] 0.001 | [3] 0.005 | [4] -0.04 | [5] -0.005 | [6] -0.001 | [7] 0.012 | [8] 0.029 | [9] 0.003 | [10] -0.013 | [11] -0.016 | [12] 0.01 | [13] -0.018 | [14] 0.026 | [15] 0.01 | [16] -0.015 | [17] 0.034 | [18] -0.003 | [19] 0.002 | [20] -0.02

WDR7 (UniProt Q9Y4E6)
inactive: [1] 0.067 | [2] 0.04 | [3] 0.063 | [4] -0.075 | [5] -0.03 | [6] -0.005 | [7] -0.013 | [8] 0.037 | [9] -0.06 | [10] -0.013 | [11] -0.005 | [12] -0.035 | [13] -0.019 | [14] -0.041 | [15] -0.057 | [16] 0.029 | [17] -0.007 | [18] 0.047 | [19] -0.018 | [20] 0.01

ZZEF1 (UniProt O43149)
inactive: [1] 0.018 | [2] -0.009 | [3] -0.002 | [4] -0.057 | [5] -0.014 | [6] -0.005 | [7] -0.063 | [8] 0.023 | [9] 0.009 | [10] -0.005 | [11] -0.013 | [12] 0.012 | [13] 0.051 | [14] -0.015 | [15] -0.028 | [16] -0.006 | [17] -0.116 | [18] 0.029 | [19] 0.036 | [20] 0.01

UNC13D (UniProt Q70J99)
inactive: [1] -0.043 | [2] -0.005 | [3] 0.031 | [4] -0.014 | [5] 0.018 | [6] 0.016 | [7] 0.015 | [8] 0.012 | [9] 0.025 | [10] -0.015 | [11] 0.039 | [12] 0.027 | [13] 0.024 | [14] -0.073 | [15] -0.083 | [16] 0.012 | [17] 0.026 | [18] -0.015 | [19] 0.05 | [20] -0.022

UQCC2 (UniProt Q9BRT2)
Chain of UniProt Q9BRT2 (Q9BRT2 whole entry, looked up): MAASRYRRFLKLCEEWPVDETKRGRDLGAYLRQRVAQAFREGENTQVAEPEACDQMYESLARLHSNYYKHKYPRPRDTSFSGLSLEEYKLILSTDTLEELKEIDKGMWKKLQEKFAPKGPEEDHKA
active: [17] 0.287
inactive: [1] 0.054 | [2] 0 | [3] 0.006 | [4] 0.01 | [5] 0.018 | [6] -0.022 | [7] 0.016 | [8] 0.007 | [9] -0.016 | [10] -0.012 | [11] -0.074 | [12] 0.005 | [13] -0.039 | [14] -0.013 | [15] 0.039 | [16] -0.039 | [18] -0.086 | [19] -0.04 | [20] -0.083

ZNHIT6 (UniProt Q9NWK9)
Chain of UniProt Q9NWK9 (Q9NWK9 whole entry, looked up): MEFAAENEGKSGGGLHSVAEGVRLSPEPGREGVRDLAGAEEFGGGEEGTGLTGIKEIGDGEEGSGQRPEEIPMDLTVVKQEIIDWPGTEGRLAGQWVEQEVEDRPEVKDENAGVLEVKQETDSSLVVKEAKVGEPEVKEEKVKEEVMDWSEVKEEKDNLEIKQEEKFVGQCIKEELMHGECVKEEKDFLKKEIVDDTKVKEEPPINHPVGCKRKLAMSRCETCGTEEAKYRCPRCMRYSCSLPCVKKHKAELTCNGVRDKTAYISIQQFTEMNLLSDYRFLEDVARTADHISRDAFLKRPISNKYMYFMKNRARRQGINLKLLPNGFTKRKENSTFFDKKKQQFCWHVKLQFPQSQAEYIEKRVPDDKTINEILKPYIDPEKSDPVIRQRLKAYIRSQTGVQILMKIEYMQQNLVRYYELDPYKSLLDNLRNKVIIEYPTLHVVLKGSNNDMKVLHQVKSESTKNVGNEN
inactive: [1] -0.01 | [2] -0.097 | [3] -0.032 | [4] 0.005 | [5] 0.001 | [6] 0.036 | [7] -0.02 | [8] 0.032 | [9] 0.018 | [10] -0.029 | [11] -0.001 | [12] 0.035 | [13] 0.009 | [14] 0.023 | [15] -0.016 | [16] 0.05 | [17] 0.089 | [18] -0.071 | [19] -0.029 | [20] -0.005

ZMYM1 (UniProt Q5SVZ6)
Chain of UniProt Q5SVZ6 (Q5SVZ6 whole entry, looked up): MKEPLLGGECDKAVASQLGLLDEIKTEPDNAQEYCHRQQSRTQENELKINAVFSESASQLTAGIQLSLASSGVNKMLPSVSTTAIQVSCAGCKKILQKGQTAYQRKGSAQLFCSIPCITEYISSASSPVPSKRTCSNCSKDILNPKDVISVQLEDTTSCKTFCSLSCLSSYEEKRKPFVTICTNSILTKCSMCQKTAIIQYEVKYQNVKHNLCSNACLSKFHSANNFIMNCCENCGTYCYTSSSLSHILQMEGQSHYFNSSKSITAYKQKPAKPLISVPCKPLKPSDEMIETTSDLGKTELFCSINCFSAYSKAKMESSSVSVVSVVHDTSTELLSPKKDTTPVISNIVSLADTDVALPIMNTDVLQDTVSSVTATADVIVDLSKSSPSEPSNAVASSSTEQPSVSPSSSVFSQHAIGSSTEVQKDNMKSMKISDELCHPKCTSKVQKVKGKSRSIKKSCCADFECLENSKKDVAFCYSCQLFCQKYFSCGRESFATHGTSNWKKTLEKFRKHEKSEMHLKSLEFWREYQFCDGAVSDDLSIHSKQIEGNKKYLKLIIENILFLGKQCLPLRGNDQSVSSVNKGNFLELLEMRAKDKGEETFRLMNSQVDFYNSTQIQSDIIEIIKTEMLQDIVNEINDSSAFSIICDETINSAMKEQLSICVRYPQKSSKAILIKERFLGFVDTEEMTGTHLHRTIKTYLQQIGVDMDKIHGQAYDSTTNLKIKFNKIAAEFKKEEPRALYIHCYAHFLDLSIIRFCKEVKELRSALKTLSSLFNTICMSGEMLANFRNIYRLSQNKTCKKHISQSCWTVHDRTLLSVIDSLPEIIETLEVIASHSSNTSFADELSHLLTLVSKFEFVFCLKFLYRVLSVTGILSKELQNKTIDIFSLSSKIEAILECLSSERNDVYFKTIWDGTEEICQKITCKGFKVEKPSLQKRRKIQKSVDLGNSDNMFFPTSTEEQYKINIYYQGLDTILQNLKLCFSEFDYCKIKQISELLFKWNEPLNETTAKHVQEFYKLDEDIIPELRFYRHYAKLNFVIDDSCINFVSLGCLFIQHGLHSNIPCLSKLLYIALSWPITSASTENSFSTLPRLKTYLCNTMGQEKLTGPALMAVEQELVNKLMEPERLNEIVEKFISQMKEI
active: [17] -0.272
inactive: [1] -0.04 | [2] 0.012 | [3] 0.02 | [4] 0.016 | [5] -0.022 | [6] -0.049 | [7] -0.008 | [8] 0.001 | [9] -0.007 | [10] -0.011 | [11] 0.011 | [12] -0.017 | [13] 0.05 | [14] -0.033 | [15] -0.124 | [16] 0.017 | [18] 0.127 | [19] 0.013 | [20] 0.05
